Bioassay records deposited in PubChem by National Center for Advancing Translational Sciences (NCATS).
The list is not random: actives were taken first. Their share in the collection is about 3.2%.
Luciferase inh: blocks Photinus pyralis firefly luciferase activity; purified firefly luciferase, luminescence, 8 min; Potency, µM (titrated, usually from 57.1 µM), inactives show top-dose activity change, negative = inhibition, most hits filed as inhibitors; 72,000 compounds, 2.2% hits; AID 411; active means well fitted inhibition curve with a large enough effect; inconclusive means small, poorly fitted or top-dose-only effect; further: on the % scale 0 is the no-effect control and ±100 the full control effect; nearly all actives have a fitted effect of over 40% in size
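Firefly luciferase (PKLight detection mix) with 10 uM ATP in pH 7.2 imidazole buffer (KCl, MgCl2, Tween 20, BSA). Compounds tested across a concentration series (qHTS). Luminescence read after 8 min at ambient temperature.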
GBA activity: modulators of human glucocerebrosidase | purified enzyme, resorufin glucoside fluorescence (screen aimed at inhibitors), 20 min | AID 360 | 48,000 compounds, 1.1% hits | P04062 | Potency, µM; in the data active means potency below about 15 µM; inconclusive means mostly about 16 µM to 33 µM;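 further: the screen sought inhibitors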
Target sequence (P04062 whole entry, looked up): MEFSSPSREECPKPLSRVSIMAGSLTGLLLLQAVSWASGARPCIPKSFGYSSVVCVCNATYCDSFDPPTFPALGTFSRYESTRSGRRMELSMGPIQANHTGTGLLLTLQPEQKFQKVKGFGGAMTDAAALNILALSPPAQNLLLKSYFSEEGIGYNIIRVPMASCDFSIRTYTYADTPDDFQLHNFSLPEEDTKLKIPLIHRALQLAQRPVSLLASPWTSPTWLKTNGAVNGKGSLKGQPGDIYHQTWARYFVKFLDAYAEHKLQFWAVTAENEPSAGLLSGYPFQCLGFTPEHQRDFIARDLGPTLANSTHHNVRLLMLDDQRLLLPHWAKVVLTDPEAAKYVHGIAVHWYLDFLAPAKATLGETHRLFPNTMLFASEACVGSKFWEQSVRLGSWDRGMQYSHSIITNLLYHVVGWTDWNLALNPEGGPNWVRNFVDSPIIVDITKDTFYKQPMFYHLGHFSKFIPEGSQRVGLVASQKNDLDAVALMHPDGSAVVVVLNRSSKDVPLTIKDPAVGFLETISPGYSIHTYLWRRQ
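Wild-type enzyme at 0.2 nM final in 50mM citric acid/KH2PO4, 10mM sodium taurocholate, 0.01% tween-20, pH 5.9, with resorufin beta-D-glucopyranoside at 30 uM final. Compounds titrated, 20 min at RT, red fluorescence read; AC50 from titration.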
Bst PK mod: modulators of Bacillus stearothermophilus pyruvate kinase; purified pyruvate kinase, luminescence ATP production; ribose 5-phosphate activator present at AC10; Potency, µM; 51,000 compounds, 1.2% hits; in the data active means potency below about 11 µM; inconclusive means mostly about 12 µM to 25 µM;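 the screen sought inhibitors and activators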;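 further: scaled between full activation by ribose 5 phosphate and full inhibition by luteolin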
Starred values were filed as active, the others as inactive; ! = a repeat was not active; [ ] = remark or other dose. Potency means the concentration at half of the fitted maximal effect.

What do the screens show for `COc1cc(C(=O)Nc2cc(-c3nc4cc(C)ccc4o3)ccc2C)cc(OC)c1OC`?
Luciferase inh: 1µM*

How did CC(=O)Nc1cccc(Oc2ccc(-c3noc(C)n3)cc2)c1 do in these assays?
Luciferase inh: 13µM*; GBA activity: >77; Bst PK mod: inactive

What do the screens show for `CCCCn1c(-c2ccccc2)nnc1-c1ccccc1`?
Luciferase inh: 0%; GBA activity: >77; Bst PK mod: >57

How did COc1ccc(C)cc1NC(=O)c1nnn(CCc2ccccc2)c1N do in these assays?
Luciferase inh: 3%

What do the screens show for `COc1ccc(COC(=O)N/N=C2/C[C@@H](O)[C@@H](O)[C@@H]3[C@H]4C(=O)N(c5ccc(F)cc5F)C(=O)[C@@H]4CC[C@@H]23)cc1`?
Luciferase inh: -1%[11.4 µM]

What do the screens show for `COc1nc(-c2ccccc2)ccc1-c1noc(-c2cccs2)n1`?
Luciferase inh: -2%; GBA activity: inactive; Bst PK mod: >57

What do the screens show for `Oc1cc(O)c2c(c1)O[C@H](c1ccc(O)c(O)c1)[C@@H](O)[C@@H]2c1c(O)cc(O)c2c1O[C@@H](c1ccc(O)c(O)c1)[C@H](O)C2`?
Luciferase inh: 0%[11.4 µM]

How did O=S(=O)(/N=C(/Nc1cc(N2CCOCC2)ncn1)c1ccccc1)c1ccccc1 do in these assays?
Luciferase inh: 3.2µM*; GBA activity: >77

Results for CC(=O)N1CCC2(CC1)CN(c1cccc(-c3ccccc3)c1)C2 ?
Luciferase inh: -14%[11.4 µM]

Results for CN(C)CN1C(=O)S/C(=C2/C(=O)N(CN(C)C)c3ccccc32)C1=O ?
Luciferase inh: 1%[11.4 µM]

Results for O=C1c2ccccc2C(=O)C1c1ccc2ccccc2n1 ?
Luciferase inh: 0.79µM*; Bst PK mod: 1.1*

Results for CCCN1Cc2cccc(C(=O)Nc3ccc4c(c3)OCO4)c2C1=O ?
Luciferase inh: -2%; GBA activity: >77

Results for O=C(COc1ccccc1)Nc1nc2ccccc2[nH]1 ?
Luciferase inh: 20µM*; GBA activity: >77

How did Cn1cccc1C(=O)N1CCC2(CCCN(c3ccc(-c4ccccc4)cc3)C2)CC1 do in these assays?
Luciferase inh: 1%[11.4 µM]

What do the screens show for `O=C(Nc1ccc(CN2CCOCC2)cc1)c1cc2ccccc2o1`?
Luciferase inh: 13µM*; GBA activity: >77; Bst PK mod: inactive

How did Nc1nc(N)nc(CCCCc2nc(N)nc(N)n2)n1 do in these assays?
Luciferase inh: 4%[11.4 µM]

How did COC(=O)c1c(NC(=O)c2ccoc2C)sc2c1CCC2 do in these assays?
Luciferase inh: 1%; GBA activity: >77; Bst PK mod: >57

How did O=c1cnc2cnc(N3CCOCC3)nc2n1CCc1ccccc1 do in these assays?
Luciferase inh: -1%[11.4 µM]

Results for O=c1c(-c2ccc3c(c2)OCCO3)coc2cc(O)cc(O)c12 ?
Luciferase inh: inconclusive; GBA activity: >77; Bst PK mod: 6*

How did COc1cc(C(=O)Nc2nc3ccccc3[nH]2)cc(OC)c1OC do in these assays?
Luciferase inh: -20%; GBA activity: >77

Results for O=C1[C@H]2[C@H]3[C@H](O)[C@H](O)C/C(=N/OC[C@@H](O)COCc4ccco4)[C@H]3CC[C@@H]2C(=O)N1C1CCCCC1 ?
Luciferase inh: 1%[11.4 µM]

Results for COc1ccc(NC(=O)c2cccs2)cc1OC ?
Luciferase inh: -10%; GBA activity: >77; Bst PK mod: >57

Results for CCCn1nnc(NC(=O)c2ccc(OCC)c(Cl)c2)n1 ?
Luciferase inh: -1%; GBA activity: >77; Bst PK mod: >57

How did CN1CCN(c2ncc3nc(-c4cc(F)cc(F)c4)c(=O)n(-c4ccccc4)c3n2)CC1 do in these assays?
Luciferase inh: 0%[11.4 µM]

How did c1ccc(-c2noc(-c3cccnc3)n2)nc1 do in these assays?
Luciferase inh: inconclusive; GBA activity: >77

How did O=C1[C@H]2[C@H]3[C@H](O)[C@H](O)C/C(=N/OCc4ccccc4)[C@@H]3CC[C@@H]2C(=O)N1Cc1ccc2c(c1)OCO2 do in these assays?
Luciferase inh: 1%[11.4 µM]

How did Cc1ccc(SCc2nc(-c3ccccn3)no2)cc1 do in these assays?
Luciferase inh: -4%; GBA activity: >77; Bst PK mod: >57

How did CCCC(=O)Nc1sc2c(c1C#N)CCCC2 do in these assays?
Luciferase inh: -3%[25.5 µM]; Bst PK mod: >26

How did CSc1nc2ccc(NC(=O)C3CC(=O)N(Cc4ccco4)C3)cc2s1 (stereo not given) do in these assays?
Luciferase inh: -4%; GBA activity: >77

What do the screens show for `c1ccc2sc(-c3ccc4c(c3)OCO4)nc2c1`?
Luciferase inh: 1.6µM*

What do the screens show for `O=C(N1CCN(CCO)CC1)N1c2ccccc2C=Cc2ccccc21`?
Luciferase inh: -1%; Bst PK mod: >57
